Bioassay records deposited in PubChem by National Center for Advancing Translational Sciences (NCATS).
Shown are actives, neighbours in structure and some others; about 3% of the full set was active somewhere.
TR SRC2 fluor cs: counter-screen for TRb-SRC2 inhibitors: fluorescence interference; TRb/SRC2 Texas Red total fluorescence interference; Potency, µM (titrated, usually from 106 µM); 280,000 compounds, 0.29% hits; AID 1479; active means well fitted curve in either direction with a large enough effect; inconclusive means small, poorly fitted or top-dose-only effect
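Flags fluorescent or light-absorbing compounds by total fluorescence, S + 2P, at 555 nm excitation and 632 nm emission. Mixture: 20 nM Texas Red SRC2 peptide, 0.6 uM human TRb LBD, 1 uM T3, 5% DMSO; compound exposure 5 h at ambient temperature.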
Tau fluor cs: counter-screen for tau fibril formation inhibitors. tau K18 P301L Alexa594 fluorescence, heparin fibrillization. Potency, µM (top dose mostly 57.7 µM). 280,000 compounds, 0.93% hits. AID 1463; further: nearly all actives have a fitted effect of over 55% in size
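Human tau K18 P301L (15 uM unlabeled, 0.24 uM Alexa 594-labeled) in 100 mM sodium acetate pH 7 with 20 uM heparin, 6 hr at 37 C. ThT 30 uM added, 1 hr ambient; Alexa 594 FP and total fluorescence read at 555/632 nm.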
TRb-SRC2 inh: TRbeta-SRC2 interaction inhibition. AID 1469. Potency, µM (highest dose often 106 µM), hits mostly inhibitors. 280,000 compounds, 0.065% hits. TRbeta-SRC2 peptide binding, fluorescence polarization; receptor liganded with 1 µM T3. P10828; further: nearly all actives have a fitted effect of over 50% in size
Target sequence (P10828 whole entry, looked up): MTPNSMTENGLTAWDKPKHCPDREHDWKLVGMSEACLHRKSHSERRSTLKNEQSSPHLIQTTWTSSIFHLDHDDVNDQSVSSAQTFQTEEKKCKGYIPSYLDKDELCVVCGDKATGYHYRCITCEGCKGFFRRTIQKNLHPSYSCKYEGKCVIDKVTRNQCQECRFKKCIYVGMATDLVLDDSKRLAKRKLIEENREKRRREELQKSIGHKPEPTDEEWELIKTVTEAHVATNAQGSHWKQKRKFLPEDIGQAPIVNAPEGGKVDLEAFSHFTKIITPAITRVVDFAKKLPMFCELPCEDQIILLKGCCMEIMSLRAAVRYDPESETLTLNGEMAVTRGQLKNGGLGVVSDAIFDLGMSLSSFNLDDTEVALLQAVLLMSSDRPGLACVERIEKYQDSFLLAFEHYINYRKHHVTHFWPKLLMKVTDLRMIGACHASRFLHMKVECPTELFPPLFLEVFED
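Assay buffer: 20 mM Tris-HCl, 100 mM NaCl, 10% glycerol, 1 mM EDTA, 0.01% NP-40, 1 mM DTT, 1 uM T3, 5% DMSO; TRb LBD 0.6 uM, Texas Red SRC2 20 nM; FP after 5 hr.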
Tau FP inhib: blocks human tau fibril formation measured by polarization; P10636; K18 P301L tau heparin fibrillization, Alexa594 FP, 6 h; 280,000 compounds, 0.39% hits; AID 1468; Potency, µM (doses to about 57.7 µM), actives largely listed as inhibitors; further: nearly all actives have a fitted effect of over 55% in size
Target sequence (P10636 561-689 P618L limits assumed): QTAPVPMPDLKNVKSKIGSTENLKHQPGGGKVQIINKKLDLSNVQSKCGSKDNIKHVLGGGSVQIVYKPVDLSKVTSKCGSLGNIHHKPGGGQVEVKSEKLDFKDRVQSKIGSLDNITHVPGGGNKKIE
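K18 P301L tau (15 uM unlabeled/0.24 uM Alexa 594-labeled, final) + compound + heparin 20 uM final; 100 mM NaOAc pH 7; 6 hr 37 C; ThT 30 uM final added, 1 hr RT; FP ex 555/em 632 nm.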
Tau ThT inhib: blocks human tau fibril formation measured by thioflavin T; recombinant tau K18 P301L (four-repeat tau fragment), heparin-induced fibrillization, ThT fluorescence; Potency, µM (titrated, usually from 57.4 µM), most hits filed as inhibitors; 270,000 compounds, 2.1% hits; AID 1460; further: nearly all actives have a fitted effect of over 55% in size
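In this qHTS, human K18 P301L tau is incubated with compound and heparin for 6 hr at 37 C, and Thioflavin T fluorescence then reports fibril load.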
Each line names hits and unclear results; the compound was inactive in the other large screens; [ ] = another dose, or the depositor's remark. Unless noted, the call rests on the fitted dose curve; in most records, active means well fitted curve in the direction sought with a large enough effect; inconclusive means small, poorly fitted or top-dose-only effect, or another doubt; inactive means no such curve, though single readings can be large; an effect the other way counts as inactive or inconclusive.

COc1ccc(CCCc2nnc(SCC(=O)Nc3cccc(F)c3C)o2)cc1	none
Cc1ccc(S(=O)(=O)NCC2CCC(C(=O)NCc3ccc(F)cc3)CC2)cc1 (configuration not stated)	none
Cc1ccc(NC(=O)CSc2nc3ccccc3n2CC(=O)N(C)C2CCCCC2)cc1C	none
O=C(Oc1cccc2c(O)cccc12)c1ccccc1	Tau fluor cs 13µM[quencher], Tau ThT inhib inconclusive
Nc1c(C(=O)Nc2ccc(Br)cc2)sc2nc(-c3ccco3)ccc12	TR SRC2 fluor cs inconclusive, Tau fluor cs inconclusive, Tau ThT inhib 5µM
COC(=O)c1ccc(C(=O)OC)c(NC(=O)c2cnn3c(C(F)F)cc(-c4ccccc4)nc23)c1	none
Oc1ccc(Nc2ccnc3cc(Cl)ccc23)cc1	Tau ThT inhib inconclusive
Cc1nc(-c2cccc(NC(=O)Nc3ccc([N+](=O)[O-])cc3)c2)no1	Tau fluor cs 8.9µM[quencher], Tau FP inhib 13µM, Tau ThT inhib inconclusive
COc1ccc(NC(=S)NCc2cccnc2)cc1	none
COc1ccc(-c2nc(SCC(=O)Nc3ccccc3)c(-c3ccc(F)cc3)[nH]2)cc1OC	Tau fluor cs 7.08µM[quencher], Tau FP inhib inconclusive, Tau ThT inhib inconclusive
Cc1ccc(C(=O)c2cn(Cc3ccc(F)cc3)c3nc(C)ccc3c2=O)cc1	TR SRC2 fluor cs 0.011µM[quencher]
COc1cccc(C2CC(=O)N3CN(c4ccccc4F)CSC3=C2C#N)c1 (configuration not stated)	Tau ThT inhib inconclusive
Cc1ccc(OCC(=O)NNc2c3ccccc3nc3ccccc23)cc1	Tau fluor cs 14µM[quencher], Tau ThT inhib 13µM
COc1ccccc1/C=C/C=C1N=C(/C=C/c2ccc(Cl)cc2)OC/1=O	Tau ThT inhib 13µM
S=C(NCc1cccs1)Nc1cccc(Cl)c1	none
CCOc1cc(CNc2ccc(N3CCCCC3)cc2)cc(Br)c1OCC(=O)NC(C)(C)C	Tau ThT inhib inconclusive
O=[N+]([O-])c1c(NCCCO)cc(Sc2ccc(Cl)cc2)c2nonc12	Tau fluor cs inconclusive, Tau FP inhib inconclusive, Tau ThT inhib 13µM
COC(=O)C(N)CS (configuration not stated)	Tau FP inhib inconclusive, Tau ThT inhib 17.8µM
O=S(=O)(O)c1cc(S(=O)(=O)O)c2c(N=Nc3ccccc3)c(O)ccc2c1	none (no result: Tau fluor cs, Tau FP inhib, Tau ThT inhib)
CCN(CC)c1ccc(/C=N/NC(=O)c2ccc3nc[nH]c3c2)cc1	Tau fluor cs inconclusive, Tau ThT inhib 2.8µM
CSc1cccc(NC(=O)Cn2ncn3c(cc4ccccc43)c2=O)c1	Tau fluor cs 20µM[quencher]
COC(=O)CSC1=C(C#N)C(c2ccc(C(C)C)cc2)CC(=O)N1 (configuration not stated)	none
CCOc1ccccc1NC(=O)C(OC(=O)c1ccc(O)cc1)c1ccccc1 (configuration not stated)	Tau fluor cs inconclusive, Tau FP inhib 22µM
Cc1ccc(CN(Cc2ccco2)C(=O)COc2ccc(Cl)cc2Cl)cc1	TR SRC2 fluor cs 0.032µM[quencher], TRb-SRC2 inh inconclusive
COc1cc(-c2nc(SCC(=O)Nc3ccc(C)cc3)c(-c3ccc(F)cc3)[nH]2)cc(OC)c1OC	Tau fluor cs 4.47µM[quencher]
Cc1cccn2c(=O)c3cc(C(=O)NC(C)(C)C)n(C)c3nc12	none
O=c1c(=Nc2ccccc2O)c(=O)c2ccccc12	Tau FP inhib inconclusive, Tau ThT inhib 10µM
Cc1cc(F)ccc1NC(=O)C(c1ccccc1)N1Cc2ccccc2C1=O (configuration not stated)	none
Cc1cc(/C=N/Nc2nc(N)ncc2[N+](=O)[O-])c(C)n1-c1ccccc1F	Tau ThT inhib 16µM
CCn1c(C)c(/C=N/Nc2nc3ccccc3s2)c2ccccc21	Tau fluor cs 7.1µM[quencher], Tau ThT inhib 7.1µM
O=C(CSc1nc2c([nH]c3ccccc32)c(=O)n1-c1ccccc1)N1CCCCC1	none
Cc1ccccc1OCC(=O)Nc1ccc2nc(SCCOc3ccccc3)sc2c1	Tau ThT inhib inconclusive
COC(=O)c1nnc(N[C@@H](Cc2c[nH]c3ccccc23)C(=O)OC)nc1C(=O)OC	none
COc1ccc(OC)c(N=C2C(=O)Nc3ccccc32)c1	Tau ThT inhib inconclusive
Cc1ccc(N(CC(O)COCc2ccco2)S(=O)(=O)c2ccc(C)cc2)cc1 (configuration not stated)	Tau FP inhib inconclusive, Tau ThT inhib 32µM
CCCSc1nc(O)c(C(c2ccc(OC)c(O)c2)c2c(O)nc(SCCC)n(C)c2=O)c(=O)n1C	Tau FP inhib inconclusive, Tau ThT inhib 3.98µM
CCn1c2ccccc2c2cc(NC(=O)c3ccco3)ccc21	Tau fluor cs 25.1µM[quencher], Tau ThT inhib inconclusive
COc1cccc(NC(=O)Nc2cc(-c3cn4cccnc4n3)ccc2C)c1	Tau FP inhib inconclusive
Cc1ccc(NC(=O)CSc2nc3ccc(NC(=O)c4cccs4)cc3s2)cc1	Tau fluor cs inconclusive, Tau FP inhib inconclusive
O=C(N/N=C/c1ccc([N+](=O)[O-])o1)c1cc2ccccc2o1	none (no result: Tau ThT inhib)
CCOc1ccc(Nc2nc(C)c(NC(=O)c3cccc(OC)c3)c(Nc3ccc(OCC)cc3)n2)cc1	Tau fluor cs 11µM[quencher], Tau ThT inhib inconclusive
Cn1c(-n2cccc2)c(-c2c(-c3ccccc3)[nH]c3c2c(=O)n(C)c(=O)n3C)c(=O)n(C)c1=O	TR SRC2 fluor cs 25119µM[quencher]
CC(=O)[O][Al][O]C(C)=O	none (no result: Tau fluor cs, Tau FP inhib, Tau ThT inhib)
COc1cccc(N2CC(NC(=O)c3ccc(S(=O)(=O)N4CCCCC4)cc3)CC2=O)c1 (configuration not stated)	none
COc1ccc(C(=O)c2sc3nc(-c4ccccc4)ccc3c2N)cc1OC	Tau fluor cs inconclusive
O=C1OC2(c3ccccc31)c1cc(I)c(O)c(I)c1Oc1c2cc(I)c(O)c1I	TR SRC2 fluor cs 40µM[fluorescent], TRb-SRC2 inh inconclusive (no result: Tau fluor cs, Tau FP inhib, Tau ThT inhib)
CC1CCN(S(=O)(=O)c2cc(C(=O)NCCc3ccccc3)n(C)c2)CC1	none
COCCNC(=O)CSc1nc(-c2cc(OC)c(OC)c(OC)c2)[nH]c1-c1ccc(Cl)cc1	Tau fluor cs 15.8µM[quencher], Tau FP inhib inconclusive, Tau ThT inhib inconclusive
O=C(Nc1ccc(Cl)cc1)Nc1nc(-c2ccccc2O)cs1	Tau fluor cs 3.5µM[quencher], Tau FP inhib inconclusive
CC(=O)Nc1ccc(Br)c2ccccc12	none
CC(C)c1cc(Nc2cccc(O)c2)cc(C(C)C)c1O	Tau fluor cs inconclusive, Tau FP inhib inconclusive, Tau ThT inhib 32µM
NC(=O)N1OCC2COc3ccc4ccccc4c3C21 (configuration not stated)	none
